The text below walks through data of PubChem BioAssay (EPA / NIEHS).

Molecules are shown by their SMILES. Inconclusive results are not listed. Calls of active or inactive are those of the source. Rule for the calls: active = hit-call score of the fitted dose curve at least 0.9, where 1 is the maximum; inconclusive = response in the unintended direction; inactive = score below 0.9.

The term AC50 denotes the concentration giving half of the maximal activity seen.

The test can be described thus: TOX21_p53_BLA_p3_viability: Viability Assessment in the Tox21 HCT-116 p53 Agonism Beta-lactamase Assay, Phase 3 (AID 2283593).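 Note: cells exposed to compound for 16 h before reading.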 The text has this: TOX21_p53_BLA_p3 is a cell-based, single-readout assay that uses HCT116, a human intestinal cell line, […] in a 1536-well plate.TOX21_p53_BLA_p3_viability is an assay readout measuring cellular ATP content and detected with CellTiter-Glo Luciferase-coupled ATP quantitation.TOX21_p53_BLA_p3_viability used a type of viability reporter where loss-of-signal activity can be used to understand changes in the cell viability. Furthermore, this assay endpoint can be referred to as a secondary readout, because this assay has produced multiple assay endpoints where this one serves a viability function. To generalize the intended target to other relatable targets, this assay endpoint is annotated to the cell cycle intended target family, where the subfamily is cytotoxicity.
Thawing Method: Place 14 mL of pre-warmed thaw medium into a 15 mL of conical tub. Remove the vial of cells to be thawed from liquid nitrogen and thaw rapidly by placing at 37C in a water bath with gentle agitation for 1-2 minutes. Decontaminate the vial by wiping with 70% ethanol before opening in a biological safety cabinet. Transfer the vial contents drop-wise into 14 mL of thaw medium in a sterile 15-mL conical tub. Centrifuge cells at 900 rpm for 4 minutes and resuspend in thaw medium. Transfer contents to the T75 tissue culture flask containing Thaw Medium and place flask in a humidified 37C/5% CO2 incubator. Switch to growth medium at first passage.Propagation Method: Aspirate medium, rinse once in DPBS, add 0.25% Trypsin/EDTA and swirl to coat the cell evenly. Add an equal volume of Growth Medium to inactivate Trypsin after 2-3 minutes incubation at 37C. Centrifuge cells at 900 rpm for 4 minutes and resuspend in growth medium. Cell should be passage or fed at least twice a week.Assay Protocol: Harvest cells from culture in growth medium and resuspend in assay medium. 2.2 Dispense 4000 cells/5 uL/well into 1536-well black/clear bottom plates using a Multidrop dispenser. After the cells were incubated at 37C for 5 hours, 23 nL of compounds dissolved in DMSO were transferred to the assay plate by a PinTool resulting in a 217-fold dilution. Incubate the plates for 16 hours at 37C, 5% CO2. Add 1 uL of 6X LiveBLAzer FRET B/G (CCF4-AM) Substrate Mixture to each well using a BioRAPTR dispenser and incubate the plates at room temperature for 2 hours. Measure fluorescence intensity at 460 and 530 nm emission and 405 nm excitation by an Envision detector. Data is expressed as the ratio of 460nm/530nm emissions. Add 4 uL of Cell-titer Glo to each well using BioRAPTR and incubate the plates at room temperature for […]. For cell viability readout that measures cytotoxicity, 4 ul/well of CellTiter-Glo reagent was added into the assay plates using a Flying Reagent Dispenser. After 30 min incubation at room temperature, the luminescence intensity in the plates was measured using a ViewLux plate reader.
As to `CC(=O)OCC1=C(C(=O)O)N2C(=O)[C@@H](N)[C@H]2SC1`, the result was inactive. On the same count and under the same terms, in the case of `CCCCCCI` it was “inactive”. The same measure, in the same setting: in the case of `c1ccc(Nc2ccc3ccccc3c2)cc1` it was “inactive”.

As for `CCCCCc1cc(O)c2c(c1)OC(C)(C)c1ccc(C)cc1-2`, the AC50 is 30.1 µM (active). Turning to `Nc1c(Br)cc([N+](=O)[O-])cc1[N+](=O)[O-]`, the outcome was inactive. On to `ClCCOCOCCCl`, for which the molecule was classed as inactive.

In the case of `O=[N+]([O-])c1ccc([As](=O)(O)O)cc1`, the molecule was classed as inactive. On the same count and under the same terms, in the case of `O=C(Cl)CCl` it was “inactive”; in that of `CC(Cc1ccc2c(c1)OCO2)NO` (stereo not given), “inactive”; in that of `COc1cccc(C(=O)CCN[C@@H](C)[C@H](O)c2ccccc2)c1`, “inactive”. Same read-out and setting: in the case of `c1ccc2c(c1)Sc1ccccc1N2CC1CN2CCC1CC2` (stereo not given) it was “inactive”; in that of `Clc1ccc2ccccc2c1`, “inactive”; in that of `Nc1nc(N)nc(N)n1`, “inactive”. For the molecule `N#Cc1sc2c(=O)c3ccccc3c(=O)c=2sc1C#N`, the AC50 was 25.2 µM (active). For the molecule `CC(=O)O[C@H]1C[C@H](O[C@H]2[C@@H](O)C[C@H](O[C@H]3[C@@H](O)C[C@H](OC4CC[C@@]5(C)C(CC[C@@H]6[C@@H]5CC[C@]5(C)[C@@H](C7=CC(=O)OC7)[C@@H](O)C[C@]65O)C4)O[C@@H]3C)O[C@@H]2C)O[C@H](C)[C@H]1O[C@@H]1O[C@H](CO)[C@@H](O)[C@H](O)[C@H]1O` (stereo not given in full), the AC50 is 0.683 µM (active). On to `O=C(Cl)OCc1ccccc1`, for which the result was inactive. Still for that read-out and setting: in the case of `C=CCN1CC[C@]23CCCC[C@H]2[C@H]1Cc1ccc(O)cc13` it was “inactive”. The same measure, in the same setting: in the case of `Nc1cc(Cl)ccc1Cl` it was “inactive”. Still for that read-out and setting: in the case of `Cc1cccc(Cc2cnc[nH]2)c1C` it was “inactive”; in that of `CNC(C)Cc1ccccc1` (stereo not given), “inactive”. On to `CCOC(=O)C1OC1(C)c1ccccc1` (stereo not given), for which the molecule was called inactive. As to `[CH3][Hg][Cl]`, the AC50 is 79.6 µM (active). Consider `O=c1[nH]c(Cl)c(Cl)cc1Cl`, for which the result was inactive.

On to `O=[N+]([O-])c1ccccc1CCl`, for which the outcome was inactive.

Turning to `CNC(=O)Oc1c(C(C)(C)C)cc(C)cc1C(C)(C)C`, the result was inactive. On the same count and under the same terms, in the case of `c1ccc(P(c2ccccc2)c2ccccc2)cc1` it was “inactive”. On the same count and under the same terms, in the case of `CCCN(CCC)C(=O)Cc1c(-c2ccc(Cl)cc2)nc2ccc(Cl)cn12` it was “inactive”; in that of `C=C1CC[C@@]2(O)[C@H]3Cc4ccc(O)c5c4[C@@]2(CCN3CC2CC2)[C@H]1O5`, “inactive”.

With `CC(C)(C)NCC(O)c1ccccc1Cl` (stereo not given), the molecule was classed as inactive. As for `Cn1cc(C2=C(c3cn(C4CCN(Cc5ccccn5)CC4)c4ccccc34)C(=O)NC2=O)c2ccccc21`, the molecule was classed as inactive. For the molecule `CCC1(CC)C(=O)NC(=O)N(C)C1=O`, the outcome was inactive. Regarding `S=C=S`, the result was inactive. Same read-out and setting: in the case of `c1ccc2cc3c(cc2c1)-c1cccc2cccc-3c12` it was “inactive”; in that of `OC(c1ccc(F)cc1)(c1cncnc1)c1ccccc1Cl` (stereo not given), “inactive”. With `Nc1ccc(Cc2ccc(N)c(Cl)c2)cc1Cl`, the AC50 is 77.1 µM (active). Consider `Clc1ccc([C@@H]2C[C@H]3CC[C@@H]2N3)cn1`, for which the call was inactive. With `[O]=[Cr](=[O])([OH])[O][Cr](=[O])(=[O])[OH]`, the concentration at half-maximal activity (AC50) was 11.4 µM (active) [middle of 4 runs]. Consider `O=c1[nH]cc(N(CCCl)CCCl)c(=O)[nH]1`, for which the call was inactive. The same measure, in the same setting: in the case of `COC(=O)C(Cl)C(=O)OC` it was “inactive”. For `CN(C)c1ccc(N)cc1`, the outcome was inactive.
